What all share (assay): DAPPL (digital affinity profiling via proximity ligation, sequencing); 10 mM Tris-HCl pH 7.5, 50 mM NaCl, 1 mM DTT, 4% glycerol, room temperature, 30 min; GST-TFs on glutathione beads, 16-mer random dsDNA library, 0.1% formaldehyde crosslink after washing; high values mean tight binding
The target of one assay is T1, FEV (Homo sapiens, UniProt Q99581 1-238).
T1 sequence: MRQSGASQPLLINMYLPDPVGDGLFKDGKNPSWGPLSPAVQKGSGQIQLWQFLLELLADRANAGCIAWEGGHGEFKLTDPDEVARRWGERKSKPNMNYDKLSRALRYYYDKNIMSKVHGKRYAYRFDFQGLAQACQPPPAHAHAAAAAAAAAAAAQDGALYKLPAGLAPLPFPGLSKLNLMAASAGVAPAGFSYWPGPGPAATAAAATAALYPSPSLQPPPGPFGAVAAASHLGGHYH
To be noted: protein: recombinant; tags: N-terminal GST; dsDNA, one strand shown. Summed up: (§1)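 Each value of binding signal is a hexamer's read frequency for a factor divided by the same hexamer's frequency in the tag-only sample. Barcoded, bead-captured GST fusions of human transcription factors made in yeast were pooled with that sample and incubated with 200 nmole of a random double-stranded 16-mer DNA library in Tris/NaCl/DTT/glycerol buffer at room temperature for 30 min. Washing, 0.1% formaldehyde crosslinking, proximity ligation, PCR and Illumina NextSeq500 sequencing followed.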

A further assay has as its target ETV5 (Homo sapiens, UniProt P41161 1-510). To be noted: protein: recombinant; tags: N-terminal GST; dsDNA, one strand shown. An outline of the steps: as §1
The next assay concerns the target HSF1 (Homo sapiens, UniProt Q00613 1-529). To be noted: protein: recombinant; tags: N-terminal GST; chain copies: 3; dsDNA, one strand shown. An outline of the steps:
as §1

The target of the next assay is T2, SPIC (Homo sapiens, UniProt Q8N5J4 1-248).
T2 sequence: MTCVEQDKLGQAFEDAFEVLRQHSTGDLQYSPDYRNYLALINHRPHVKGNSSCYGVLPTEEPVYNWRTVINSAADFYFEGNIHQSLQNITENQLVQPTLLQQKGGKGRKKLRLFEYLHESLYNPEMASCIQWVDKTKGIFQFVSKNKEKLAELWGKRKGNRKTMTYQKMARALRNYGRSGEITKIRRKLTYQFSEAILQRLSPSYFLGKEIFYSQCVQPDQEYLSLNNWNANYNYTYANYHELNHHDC
To be noted: protein: recombinant; tags: N-terminal GST; dsDNA, one strand shown. An outline of the steps: as §1

The target of the next assay is ELF4 (Homo sapiens, UniProt Q99607 1-663). To be noted: protein: recombinant; tags: N-terminal GST; dsDNA, one strand shown. Summed up:
as §1

The target of the next assay is T3, ELK4 (Homo sapiens, UniProt P28324-2 1-405).
T3 sequence: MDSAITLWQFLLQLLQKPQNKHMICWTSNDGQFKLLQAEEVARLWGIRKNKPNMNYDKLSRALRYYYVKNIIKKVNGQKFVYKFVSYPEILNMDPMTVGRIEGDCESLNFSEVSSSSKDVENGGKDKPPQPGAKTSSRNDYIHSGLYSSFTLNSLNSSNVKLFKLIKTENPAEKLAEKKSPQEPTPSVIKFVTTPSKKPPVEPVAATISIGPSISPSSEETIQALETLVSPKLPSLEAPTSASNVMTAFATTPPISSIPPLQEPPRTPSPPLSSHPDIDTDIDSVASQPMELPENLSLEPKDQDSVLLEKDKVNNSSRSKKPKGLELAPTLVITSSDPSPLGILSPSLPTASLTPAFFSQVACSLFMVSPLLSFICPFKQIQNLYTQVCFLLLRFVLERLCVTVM
To be noted: protein: recombinant; tags: N-terminal GST; dsDNA, one strand shown. An outline of the steps: as §1

The target in a further assay is T4, ETV2 (Homo sapiens, UniProt O00321 1-342).
T4 sequence: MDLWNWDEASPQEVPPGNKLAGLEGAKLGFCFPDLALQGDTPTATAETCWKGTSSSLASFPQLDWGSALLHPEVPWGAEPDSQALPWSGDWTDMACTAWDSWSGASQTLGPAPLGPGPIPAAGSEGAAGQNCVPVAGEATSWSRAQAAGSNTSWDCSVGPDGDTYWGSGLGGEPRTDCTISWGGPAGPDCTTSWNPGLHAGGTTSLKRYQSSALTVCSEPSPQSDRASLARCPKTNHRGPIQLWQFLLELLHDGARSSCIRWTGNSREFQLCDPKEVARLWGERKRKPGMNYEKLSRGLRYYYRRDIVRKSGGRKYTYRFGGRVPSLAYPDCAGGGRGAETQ
The conditions noted are these: protein: recombinant; tags: N-terminal GST; dsDNA, one strand shown. An outline of the steps:
as §1

The target of another assay is T5, ELF3 (Homo sapiens, UniProt P78545 1-371).
T5 sequence: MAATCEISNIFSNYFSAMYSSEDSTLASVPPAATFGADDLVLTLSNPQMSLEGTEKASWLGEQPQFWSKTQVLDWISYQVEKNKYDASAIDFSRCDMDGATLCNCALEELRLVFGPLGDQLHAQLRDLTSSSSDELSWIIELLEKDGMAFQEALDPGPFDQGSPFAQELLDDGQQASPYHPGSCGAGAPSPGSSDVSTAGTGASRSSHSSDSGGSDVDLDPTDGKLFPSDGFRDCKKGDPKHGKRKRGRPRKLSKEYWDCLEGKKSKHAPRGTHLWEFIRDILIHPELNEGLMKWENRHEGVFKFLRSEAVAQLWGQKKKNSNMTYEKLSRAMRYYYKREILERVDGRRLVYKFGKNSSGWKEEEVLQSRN
To be noted: protein: recombinant; tags: N-terminal GST; dsDNA, one strand shown. Summed up: as §1

The target of another assay is CRX (Homo sapiens, UniProt O43186 1-299). To be noted: protein: recombinant; tags: N-terminal GST; dsDNA, one strand shown. Summed up: as §1
The target in a further assay is ETV1 (Homo sapiens, UniProt P50549 1-477). To be noted: protein: recombinant; tags: N-terminal GST; dsDNA, one strand shown. Summed up:
as §1

For the next assay, the target named is T6, ERF (Homo sapiens, UniProt P50548 1-548).
T6 sequence: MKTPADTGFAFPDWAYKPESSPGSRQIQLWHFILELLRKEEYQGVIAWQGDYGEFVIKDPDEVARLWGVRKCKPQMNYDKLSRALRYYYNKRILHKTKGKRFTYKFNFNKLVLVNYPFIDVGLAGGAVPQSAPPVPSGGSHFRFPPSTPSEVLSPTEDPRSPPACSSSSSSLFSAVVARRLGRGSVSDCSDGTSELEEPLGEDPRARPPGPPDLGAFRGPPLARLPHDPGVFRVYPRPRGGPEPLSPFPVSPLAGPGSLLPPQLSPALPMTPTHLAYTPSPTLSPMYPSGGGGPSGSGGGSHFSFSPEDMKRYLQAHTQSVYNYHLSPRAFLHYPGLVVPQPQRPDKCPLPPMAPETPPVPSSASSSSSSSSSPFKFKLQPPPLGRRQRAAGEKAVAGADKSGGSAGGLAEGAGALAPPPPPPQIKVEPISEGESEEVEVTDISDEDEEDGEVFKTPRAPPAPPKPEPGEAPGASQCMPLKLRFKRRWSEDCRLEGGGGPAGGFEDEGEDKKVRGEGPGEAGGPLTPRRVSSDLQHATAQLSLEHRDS
To be noted: protein: recombinant; tags: N-terminal GST; dsDNA, one strand shown. Summed up: as §1

In the next assay the target is T7, ETV3L (Homo sapiens, UniProt Q6ZN32 1-361).
T7 sequence: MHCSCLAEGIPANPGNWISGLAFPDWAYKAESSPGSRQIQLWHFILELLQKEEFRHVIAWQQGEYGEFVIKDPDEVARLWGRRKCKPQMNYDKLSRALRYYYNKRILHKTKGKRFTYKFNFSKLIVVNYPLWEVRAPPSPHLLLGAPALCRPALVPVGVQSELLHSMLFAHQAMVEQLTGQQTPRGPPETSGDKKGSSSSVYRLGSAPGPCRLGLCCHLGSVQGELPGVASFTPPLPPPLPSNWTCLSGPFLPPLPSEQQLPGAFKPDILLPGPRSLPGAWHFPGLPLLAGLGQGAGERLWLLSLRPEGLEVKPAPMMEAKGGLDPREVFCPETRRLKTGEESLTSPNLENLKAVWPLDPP
The conditions noted are these: protein: recombinant; tags: N-terminal GST; dsDNA, one strand shown. Summed up: as §1

The target of a further assay is T8, ETS2 (Homo sapiens, UniProt P15036 1-469).
T8 sequence: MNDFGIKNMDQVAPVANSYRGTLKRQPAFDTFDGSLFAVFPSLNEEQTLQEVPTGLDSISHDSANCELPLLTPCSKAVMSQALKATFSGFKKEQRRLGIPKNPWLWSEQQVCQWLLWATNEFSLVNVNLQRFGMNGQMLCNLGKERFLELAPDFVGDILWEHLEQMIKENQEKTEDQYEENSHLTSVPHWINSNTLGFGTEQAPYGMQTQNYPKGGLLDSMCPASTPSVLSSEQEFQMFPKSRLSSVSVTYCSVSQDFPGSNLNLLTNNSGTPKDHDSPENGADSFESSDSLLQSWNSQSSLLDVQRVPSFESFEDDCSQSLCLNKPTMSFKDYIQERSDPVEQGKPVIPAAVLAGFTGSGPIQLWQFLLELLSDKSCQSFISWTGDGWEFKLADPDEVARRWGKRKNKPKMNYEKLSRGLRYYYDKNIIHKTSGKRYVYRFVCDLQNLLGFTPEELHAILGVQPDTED
The conditions noted are these: protein: recombinant; tags: N-terminal GST; dsDNA, one strand shown. Summed up: as §1

A further assay has as its target T9, SPDEF (Homo sapiens, UniProt O95238 1-335).
T9 sequence: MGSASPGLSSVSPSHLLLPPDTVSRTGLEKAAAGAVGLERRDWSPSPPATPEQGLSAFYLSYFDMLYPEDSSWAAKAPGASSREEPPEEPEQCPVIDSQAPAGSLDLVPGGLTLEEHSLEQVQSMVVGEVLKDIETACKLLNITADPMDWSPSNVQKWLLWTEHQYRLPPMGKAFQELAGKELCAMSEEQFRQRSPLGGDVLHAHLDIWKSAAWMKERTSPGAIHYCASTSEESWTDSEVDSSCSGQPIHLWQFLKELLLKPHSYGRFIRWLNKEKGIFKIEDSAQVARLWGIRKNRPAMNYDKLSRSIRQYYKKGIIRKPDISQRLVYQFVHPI
To be noted: protein: recombinant; tags: N-terminal GST; dsDNA, one strand shown. Summed up:
as §1

Another assay addresses T10, ETV7 (Homo sapiens, UniProt Q9Y603 1-341).
T10 sequence: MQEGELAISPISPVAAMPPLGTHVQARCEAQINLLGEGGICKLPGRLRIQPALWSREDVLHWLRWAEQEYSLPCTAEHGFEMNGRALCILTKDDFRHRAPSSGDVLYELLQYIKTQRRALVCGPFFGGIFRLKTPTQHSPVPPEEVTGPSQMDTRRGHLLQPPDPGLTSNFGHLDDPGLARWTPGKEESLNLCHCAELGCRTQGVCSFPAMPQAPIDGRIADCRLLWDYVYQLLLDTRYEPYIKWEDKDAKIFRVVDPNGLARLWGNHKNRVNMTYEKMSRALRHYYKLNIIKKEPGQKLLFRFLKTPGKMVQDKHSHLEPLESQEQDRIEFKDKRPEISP
The conditions noted are these: protein: recombinant; tags: N-terminal GST; dsDNA, one strand shown. Summed up:
as §1

The next assay addresses T11, ELF5 (Homo sapiens, UniProt Q9UKW6-2 1-255).
T11 sequence: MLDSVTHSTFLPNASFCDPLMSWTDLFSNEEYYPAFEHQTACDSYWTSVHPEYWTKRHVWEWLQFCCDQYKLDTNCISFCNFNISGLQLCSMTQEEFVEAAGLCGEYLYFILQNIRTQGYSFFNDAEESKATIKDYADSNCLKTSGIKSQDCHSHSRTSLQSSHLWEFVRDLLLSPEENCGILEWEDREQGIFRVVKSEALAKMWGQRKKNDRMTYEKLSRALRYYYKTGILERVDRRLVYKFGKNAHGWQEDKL
The conditions noted are these: protein: recombinant; tags: N-terminal GST; dsDNA, one strand shown. Summed up:
as §1

The target in another assay is T12, ETV3 (Homo sapiens, UniProt P41162-2 1-143).
T12 sequence: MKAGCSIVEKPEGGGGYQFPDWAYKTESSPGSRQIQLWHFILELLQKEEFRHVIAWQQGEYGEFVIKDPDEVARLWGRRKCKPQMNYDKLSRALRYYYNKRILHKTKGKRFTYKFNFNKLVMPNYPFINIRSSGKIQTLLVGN
To be noted: protein: recombinant; tags: N-terminal GST; dsDNA, one strand shown. Summed up:
as §1

A further assay concerns the target ETV6 (Homo sapiens, UniProt P41212 1-452). The conditions noted are these: protein: recombinant; tags: N-terminal GST; dsDNA, one strand shown. An outline of the steps:
as §1

Chain of ETV1 (P50549 whole entry): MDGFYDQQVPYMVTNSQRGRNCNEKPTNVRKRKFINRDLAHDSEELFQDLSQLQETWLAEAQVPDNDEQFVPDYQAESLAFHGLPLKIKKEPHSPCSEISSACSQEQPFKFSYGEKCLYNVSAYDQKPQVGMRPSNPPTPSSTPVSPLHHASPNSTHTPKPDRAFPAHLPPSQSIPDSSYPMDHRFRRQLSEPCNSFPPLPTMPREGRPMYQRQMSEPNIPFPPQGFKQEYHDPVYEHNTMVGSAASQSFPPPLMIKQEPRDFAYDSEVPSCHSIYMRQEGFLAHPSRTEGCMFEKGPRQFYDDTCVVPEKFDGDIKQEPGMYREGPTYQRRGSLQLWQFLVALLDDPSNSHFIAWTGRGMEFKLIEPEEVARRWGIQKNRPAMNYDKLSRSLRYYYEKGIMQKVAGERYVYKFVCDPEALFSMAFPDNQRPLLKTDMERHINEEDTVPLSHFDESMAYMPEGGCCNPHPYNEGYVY
Chain of ELF4 (Q99607 whole entry): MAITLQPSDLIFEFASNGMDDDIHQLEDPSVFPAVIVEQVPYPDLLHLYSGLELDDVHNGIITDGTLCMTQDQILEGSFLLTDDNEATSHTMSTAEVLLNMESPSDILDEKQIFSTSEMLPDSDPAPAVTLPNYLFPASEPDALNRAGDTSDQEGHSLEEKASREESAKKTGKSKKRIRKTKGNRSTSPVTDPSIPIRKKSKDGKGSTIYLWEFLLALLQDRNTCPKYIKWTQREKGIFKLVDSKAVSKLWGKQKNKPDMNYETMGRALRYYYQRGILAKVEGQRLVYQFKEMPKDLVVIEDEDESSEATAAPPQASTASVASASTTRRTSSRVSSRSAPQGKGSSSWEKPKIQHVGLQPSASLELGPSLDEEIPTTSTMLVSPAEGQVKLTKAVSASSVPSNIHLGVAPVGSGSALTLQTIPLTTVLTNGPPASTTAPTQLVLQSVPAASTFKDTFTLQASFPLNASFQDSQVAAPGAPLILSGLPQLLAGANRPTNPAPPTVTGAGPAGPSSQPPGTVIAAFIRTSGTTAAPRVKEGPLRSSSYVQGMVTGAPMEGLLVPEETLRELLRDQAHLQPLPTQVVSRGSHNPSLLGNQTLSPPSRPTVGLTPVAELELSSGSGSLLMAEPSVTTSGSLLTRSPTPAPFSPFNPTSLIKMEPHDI
Chain of CRX (O43186 whole entry): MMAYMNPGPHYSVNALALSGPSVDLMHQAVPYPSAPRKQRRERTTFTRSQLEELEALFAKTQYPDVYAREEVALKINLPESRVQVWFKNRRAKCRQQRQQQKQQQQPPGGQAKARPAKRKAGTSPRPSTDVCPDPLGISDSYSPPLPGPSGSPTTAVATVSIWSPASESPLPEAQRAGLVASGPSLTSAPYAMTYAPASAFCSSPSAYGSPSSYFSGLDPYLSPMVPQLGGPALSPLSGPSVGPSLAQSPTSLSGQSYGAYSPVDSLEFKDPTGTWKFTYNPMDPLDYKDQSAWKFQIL
Chain of ETV6 (P41212 whole entry): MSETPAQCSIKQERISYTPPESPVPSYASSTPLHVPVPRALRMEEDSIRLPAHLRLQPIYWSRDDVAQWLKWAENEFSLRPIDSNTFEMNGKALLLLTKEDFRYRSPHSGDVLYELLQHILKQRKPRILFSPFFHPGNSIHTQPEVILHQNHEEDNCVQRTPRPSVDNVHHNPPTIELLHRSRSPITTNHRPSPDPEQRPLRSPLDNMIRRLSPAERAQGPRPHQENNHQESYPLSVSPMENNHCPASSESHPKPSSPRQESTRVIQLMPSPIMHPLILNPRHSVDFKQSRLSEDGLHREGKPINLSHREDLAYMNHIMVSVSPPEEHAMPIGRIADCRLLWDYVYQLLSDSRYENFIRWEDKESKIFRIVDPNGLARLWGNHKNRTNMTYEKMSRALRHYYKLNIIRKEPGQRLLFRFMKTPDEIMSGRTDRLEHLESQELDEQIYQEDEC
Chain of ETV5 (P41161 whole entry): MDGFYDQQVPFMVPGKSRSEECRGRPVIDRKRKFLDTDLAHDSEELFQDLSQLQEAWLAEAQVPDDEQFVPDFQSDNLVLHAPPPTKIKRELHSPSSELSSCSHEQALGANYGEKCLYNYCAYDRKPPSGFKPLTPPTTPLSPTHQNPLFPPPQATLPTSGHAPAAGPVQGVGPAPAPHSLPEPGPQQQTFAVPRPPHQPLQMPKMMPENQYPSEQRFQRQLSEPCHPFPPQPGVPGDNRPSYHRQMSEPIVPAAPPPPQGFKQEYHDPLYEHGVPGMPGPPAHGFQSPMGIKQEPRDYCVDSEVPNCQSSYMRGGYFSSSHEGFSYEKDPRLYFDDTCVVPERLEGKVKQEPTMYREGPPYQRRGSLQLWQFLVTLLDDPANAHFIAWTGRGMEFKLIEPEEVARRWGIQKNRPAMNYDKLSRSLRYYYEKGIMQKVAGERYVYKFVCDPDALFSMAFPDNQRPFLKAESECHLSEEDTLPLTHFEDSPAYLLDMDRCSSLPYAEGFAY
Chain of HSF1 (Q00613 whole entry): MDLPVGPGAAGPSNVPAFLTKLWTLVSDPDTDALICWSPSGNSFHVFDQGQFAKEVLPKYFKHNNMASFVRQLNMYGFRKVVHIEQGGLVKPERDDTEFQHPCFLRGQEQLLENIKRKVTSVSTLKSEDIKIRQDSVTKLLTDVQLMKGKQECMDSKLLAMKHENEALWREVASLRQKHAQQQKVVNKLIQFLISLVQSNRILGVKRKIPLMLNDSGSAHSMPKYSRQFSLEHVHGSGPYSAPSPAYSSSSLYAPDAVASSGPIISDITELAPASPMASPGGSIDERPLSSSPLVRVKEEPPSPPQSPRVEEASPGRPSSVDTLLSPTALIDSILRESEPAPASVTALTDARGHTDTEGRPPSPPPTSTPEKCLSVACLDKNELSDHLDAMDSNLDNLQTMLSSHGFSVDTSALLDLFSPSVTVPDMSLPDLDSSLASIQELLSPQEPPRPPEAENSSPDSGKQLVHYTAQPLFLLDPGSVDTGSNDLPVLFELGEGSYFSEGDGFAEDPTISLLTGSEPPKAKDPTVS

Consider TAATTT, for which the binding signal with FEV is 1.35 fold enrichment (6-mer frequency, TF over GST control); with ETV5 it was 1.46 fold enrichment (6-mer frequency, TF over GST control); with HSF1, 1.64 fold enrichment (6-mer frequency, TF over GST control); in the assay with SPIC, 1.41 fold enrichment (6-mer frequency, TF over GST control); with ELF4 it was 1.36 fold enrichment (6-mer frequency, TF over GST control); with ELK4, 1.38 fold enrichment (6-mer frequency, TF over GST control). In addition, the binding signal was 1.58 fold enrichment (6-mer frequency, TF over GST control) in the assay with ETV2; 1.49 fold enrichment (6-mer frequency, TF over GST control) with ELF3; 2.03 fold enrichment (6-mer frequency, TF over GST control) in the assay with CRX; 1.35 fold enrichment (6-mer frequency, TF over GST control) in the assay with ETV1; 1.43 fold enrichment (6-mer frequency, TF over GST control) in the assay with ERF; 1.48 fold enrichment (6-mer frequency, TF over GST control) in the assay with ETV3L. Also, the binding signal was 1.41 fold enrichment (6-mer frequency, TF over GST control) in the assay with ETS2; 1.32 fold enrichment (6-mer frequency, TF over GST control) with SPDEF; 1.37 fold enrichment (6-mer frequency, TF over GST control) in the assay with ETV7; 1.46 fold enrichment (6-mer frequency, TF over GST control) with ELF5; 1.24 fold enrichment (6-mer frequency, TF over GST control) with ETV3; 1.39 fold enrichment (6-mer frequency, TF over GST control) in the assay with ETV6.

Source of the values: PMC7862700, “An all-to-all approach to the identification of sequence-specific readers for epigenetic DNA modifications on cytosine”.
